Screening results deposited in PubChem BioAssay by The Scripps Research Institute Molecular Screening Center.
PLCg1 inh: PLC-gamma1 enzyme inhibitors, primary screen, biochemical, fluorescence, purified enzyme | AID 720700, 2013 | inhibition, % at 12.2 µM | fluorogenic substrate | 1-phosphatidylinositol 4,5-bisphosphate phosphodiesterase gamma-1 (Homo sapiens), P19174 | actives 0.84% (n = 370,000); in the data active = inhibition above about 9.5%
ADAM10 inh: human ADAM10 inhibitors, primary screen, biochemical, QFRET, HTS. recombinant ADAM10, EDANS/DABCYL FRET peptide cleavage, 3 h. inhibition, % at 7 µM. AID 720582, 2013. actives 0.62% (n = 370,000). Disintegrin and metalloproteinase domain-containing protein 10 (Homo sapiens), O14672;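 active = inhibition above a per-campaign cutoff equal to the mean of compounds falling between control-based bounds plus 3 SD, cut at about 20% in these data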
Target sequence (O14672 214-748 limits assumed): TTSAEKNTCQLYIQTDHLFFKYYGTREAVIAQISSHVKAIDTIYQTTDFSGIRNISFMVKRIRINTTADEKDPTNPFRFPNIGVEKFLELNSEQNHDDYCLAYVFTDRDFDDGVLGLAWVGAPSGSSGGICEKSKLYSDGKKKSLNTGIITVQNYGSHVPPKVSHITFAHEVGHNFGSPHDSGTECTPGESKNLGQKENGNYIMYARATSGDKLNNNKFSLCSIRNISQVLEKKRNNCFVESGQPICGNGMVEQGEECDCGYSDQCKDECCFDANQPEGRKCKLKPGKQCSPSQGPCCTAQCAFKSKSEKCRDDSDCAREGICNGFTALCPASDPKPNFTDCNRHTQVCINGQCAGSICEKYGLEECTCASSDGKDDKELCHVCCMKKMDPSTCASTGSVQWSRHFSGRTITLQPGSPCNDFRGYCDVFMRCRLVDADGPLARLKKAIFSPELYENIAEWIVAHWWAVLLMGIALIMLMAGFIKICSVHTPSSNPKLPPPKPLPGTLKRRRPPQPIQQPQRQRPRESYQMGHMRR
ADAM17 inh: ADAM17 inhibitors, primary screen, biochemical, QFRET; Disintegrin and metalloproteinase domain-containing protein 17 (Homo sapiens), P78536; recombinant ADAM17, EDANS/DABCYL FRET peptide cleavage; inhibition, % at 6.95 µM; actives 0.83% (n = 370,000);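 active = inhibition above the mean of compounds lying between control limits plus 3 SD, set per campaign, cut at about 8.5% in these data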
PLCb3 inh: human PLC-beta3 inhibitors, primary screen, biochemical, fluorescence; 1-phosphatidylinositol 4,5-bisphosphate phosphodiesterase beta-3 (Homo sapiens), Q01970; Purified PLC-beta3, fluorogenic substrate; inhibition, % at 12.2 µM; actives 0.18% (n = 370,000); in the data active = inhibition above about 11%
proKLK7 act: proKLK7 zymogen activators, primary screen, biochemical, fluorescence intensity | actives 0.9% (n = 370,000) | Kallikrein-7 (Homo sapiens), P49862 | AID 652039, 2013 | activation, % at 7 µM | purified proKLK7, EDANS-DABCYL substrate fluorescence; 100% is mature enzyme control, 0% vehicle;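 active = activation above the mean of all tested compounds plus 3 SD, computed per campaign excluding outliers beyond control limits, cut at about 13% in these data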
sPLA2-III inh: human group III sPLA2 inhibitors, primary screen, biochemical, QFRET, BODIPY PC-A2 liposome substrate; QFRET BODIPY PC-A2 liposome hydrolysis, fluorescence; Group 3 secretory phospholipase A2 (Homo sapiens), Q9NZ20; AID 743126, 2013; inhibition, % at 12.2 µM; actives 0.56% (n = 370,000);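 active = inhibition above mean plus 3 SD of compounds lying within the high and low control bounds, cut at about 19% in these data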
ADAM10 confirm: human ADAM10 inhibitors, confirmation, biochemical, QFRET, triplicate; inhibition, % at 6.95 µM; ADAM10 QFRET peptide cleavage, EDANS fluorescence; actives 1% (n = 2,100); shares compounds with ADAM10 inh;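 active = inhibition above about 20% chosen separately for each screening run, limit read from the data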
ADAM17 counter: ADAM17 inhibitors, counter-screen for ADAM10 exosite inhibitor project, biochemical, QFRET, high throughput; shares compounds with ADAM10 inh; inhibition, % at 6.95 µM; actives 0.5% (n = 2,100); ADAM17 QFRET peptide cleavage, EDANS fluorescence;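 active = mean triplicate inhibition above the solvent-only control wells' mean plus 3 SD, cut at about 12% in these data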
Numbers stand for hits; n = inactive; x = no result given. Rows were chosen to be rich in hits. Some 3.4% of all compounds tested hit in one or more screens of this group.

SMILES | PLCg1 inh | ADAM10 inh | ADAM17 inh | PLCb3 inh | proKLK7 act | sPLA2-III inh | ADAM10 confirm | ADAM17 counter
CCOC(=O)[C@]12CCCC=C1N(Cc1ccc(Cl)cc1Cl)C(=O)[C@H](CC(=O)NCCc1ccccc1OC)C2 | n | 23 | n | n | n | n | n | n
COc1cc(-c2cc(C(=O)Nc3cc(S(=O)(=O)N4CCOCC4)ccc3O)c3ccccc3n2)cc(OC)c1OC | n | n | n | n | n | n | x | x
Nc1ccc(N=Nc2ccc(N)cc2)cc1 | n | n | n | n | n | n | x | x
O=C(/C=C/c1ccccc1)NC(NC(=S)Nc1cccc(O)c1)C(Cl)(Cl)Cl (stereo unspecified) | n | 21.5 | n | n | n | n | n | n
O=C(Nc1ccc(C(O)(C(F)(F)F)C(F)(F)F)cc1)c1ccc(Cl)cc1 | n | 23 | n | n | x | n | n | n
COc1ccc([C@@H]2[C@@H]3C(=O)N(C(C)(C)C)C(=O)[C@@H]3[C@]3(Cc4ccc(Cl)cc4)C(=O)N(c4ccc(Br)cc4)C(=O)N23)cc1 | n | n | n | n | n | n | x | x
Cc1ccc(OCC(O)Cn2c3ccccc3c3ccccc32)cc1 (stereo unspecified) | n | 20.6 | n | n | n | n | n | n
CCOc1ccc(NC(=O)C2C(c3ccccc3)C2(Cl)Cl)cc1 (stereo unspecified) | n | 20 | n | n | n | n | n | n
CCOC(=O)C1CCCN(C(=O)c2ccc3ccccc3c2)CC1 (stereo unspecified) | n | n | n | n | n | n | x | x
CC(=O)Nc1ccc(S(=O)(=O)Oc2ccccc2N2CCCCC2)cc1 | n | 23 | n | n | n | n | n | n
C[C@@H]1CN([C@@H](C)CO)C(=O)CCCn2cc(nn2)CO[C@H]1CN(C)C(=O)Nc1ccc2c(c1)OCO2 | n | n | n | n | n | n | x | x
Cc1ccc(-c2cc(C(=O)Nc3ccc(S(=O)(=O)N4CC(C)OC(C)C4)cc3)[nH]n2)c(O)c1 (stereo unspecified) | n | n | n | n | n | n | x | x
CC(O)(c1ccc(F)c(F)c1)c1nc(-c2cc(F)cc(F)c2)cs1 (stereo unspecified) | n | 20.0 | n | n | n | n | n | n
C[C@H](NC(=O)c1nc[nH]c1C(=O)NCc1ccccc1)C(=O)OCc1ccccc1 | n | n | n | n | n | n | x | x
CCc1ccc2oc(C(=O)Nc3nonc3C)c(C)c2c1 | n | n | n | n | n | n | x | x
COc1ccccc1NC(=O)CN(c1ccc(C23CC4CC(CC(C4)C2)C3)cc1)S(C)(=O)=O | n | 21.8 | n | n | n | n | n | n
C[C@@H](c1ccccc1)N1C[C@H](COCc2ccccc2)Oc2cc(N3CC[C@H](O)C3)ccc2S1(=O)=O | n | 21.4 | n | n | n | n | n | n
Cc1c(C2(O)CCCCC2)[nH]c2ccc(C(F)(F)F)cc12 | n | 20.2 | n | n | n | n | n | n
CN(CCc1ccccc1)C(=O)c1cc(COc2cccc(C(F)(F)F)c2)on1 | n | 21.2 | n | n | n | n | n | n
NC(=O)c1cc(NC(=O)CCCc2nc3ccccc3s2)cc(C(N)=O)c1 | n | n | n | n | n | n | x | x
COc1ccc([C@@H]2[C@@H]3C(=O)N(C(C)(C)C)C(=O)[C@@H]3[C@]3(Cc4ccc(Cl)cc4)C(=O)N(c4ccc(OC)cc4)C(=O)N23)cc1 | n | 20.8 | n | n | n | n | n | n
Cc1ccc(NC(=O)Nc2ccc(F)cc2)cc1Cl | n | n | n | n | n | n | x | x
O=C(NC(=S)Nc1ccccc1N1CCCC1)c1ccc(-c2cccc([N+](=O)[O-])c2)o1 | n | 20 | n | n | n | n | n | n
